In article PMC7819943, “Rice protein-binding microarrays: a tool to detect cis-acting elements near promoter regions in rice”:
In all, about 35,000 sequences were measured (“fluorescence intensity (a.u.)”: median about 10,000, highest 2% from about 52,000 on). The sample holds the highest values, similar sequences and a random draw of the others, so the mix is not that of the screen.

Target: T1, OsWOX13 (Oryza sativa, UniProt Q5QMM3 1-267)
T1 sequence: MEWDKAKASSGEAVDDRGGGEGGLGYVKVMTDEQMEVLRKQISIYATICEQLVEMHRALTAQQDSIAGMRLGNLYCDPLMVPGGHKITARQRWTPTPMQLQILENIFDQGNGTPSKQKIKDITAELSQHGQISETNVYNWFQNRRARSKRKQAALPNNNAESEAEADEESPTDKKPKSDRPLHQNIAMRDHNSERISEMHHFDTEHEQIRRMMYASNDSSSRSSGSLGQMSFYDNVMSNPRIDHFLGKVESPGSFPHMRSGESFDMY
Assay: protein-binding microarray (RPBM); PBS, 2% BSA, 51.3 ng/ul salmon testes DNA, 50 uM zinc acetate, 200 nM TF, 25 C, 1 h; high values mean tight binding
Conditions: protein: recombinant; tags: N-terminal polyhistidine and DsRed monomer fusion (pET32a); label: CyDye5-dUTP incorporated in the synthesized complementary strand; 3' TTTTT single-stranded linker to array surface; dsDNA, one strand shown
In short: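 The binding signal is fluorescence intensity per feature, in arbitrary units, read on an Axon 4000B scanner. Polyhistidine- and DsRed-tagged transcription factors (N-terminal fusions) from E. coli BL21-CodonPlus were purified on Ni–NTA and applied at 200 nM for 1 h at 25 °C to a double-stranded, BSA-blocked custom Agilent array in buffer with 50 µM zinc acetate.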

Q: “CATATTGACAGCTTTGTAATTGCATTTGACAGGTTCAACCCGGAGTCACCTAGTGCAG” was tested. Which binding signal did it give?
A: 60500 fluorescence intensity (a.u.)

Q: With “TTTTATATTTTAATTAATTACATAATGTAAATATTTCTCACGGAGTCACCTAGTGCAG” as the sequence, how does the binding signal read?
A: 17100 fluorescence intensity (a.u.)

Q: Which binding signal does the source give for “TGGTTAATTTAGCTTCTCCCCTTTCTCGTGTCCTTAGATTCGGAGTCACCTAGTGCAG” here?
A: 10200 fluorescence intensity (a.u.)

Q: For “TCTAAACATATCCAGATAAATTATTCTGAGATGAGTCTCACGGAGTCACCTAGTGCAG”, which binding signal is on record?
A: 3670 fluorescence intensity (a.u.)

Q: “ATGAATTAGATTAGATGTATATTTGAGGGAGTTAAAGTGGCGGAGTCACCTAGTGCAG” was tested. Which binding signal did it give?
A: 20800 fluorescence intensity (a.u.)

Q: Which binding signal does the source give for “TTAATGACTATTTAGTTGACATGTAAGAAACAGGGGATTTCGGAGTCACCTAGTGCAG” here?
A: 3450 fluorescence intensity (a.u.)

Q: Which binding signal does the source give for “GGTGGATGAGAATGGATTGAATGAAAACAACAACATATTACGGAGTCACCTAGTGCAG” here?
A: 7970 fluorescence intensity (a.u.)

Q: For “ACGTTTAATTACGGGAAACCGGCTAAAACCCACCACACATCGGAGTCACCTAGTGCAG”, which binding signal is on record?
A: 6640 fluorescence intensity (a.u.)

Q: “CTCTCTAGTAATTATCCATGTGCTCGTCTGGTTGGATTGGCGGAGTCACCTAGTGCAG” was tested. Which binding signal did it give?
A: 5240 fluorescence intensity (a.u.)

Q: Which binding signal does the source give for “TGCTGATTGGTATGCATAGAGTATGTATGGAAACCTTGTGCGGAGTCACCTAGTGCAG” here?
A: 56600 fluorescence intensity (a.u.)

Q: How did the binding signal turn out when “GTTAATTTAATTGAAATTTAAATTTAAATCAATCTGCATTCGGAGTCACCTAGTGCAG” was run?
A: 57600 fluorescence intensity (a.u.)

Q: For “TTTCCATTAATAAATTGAAACATATTGAACTAGATCGTTCCGGAGTCACCTAGTGCAG”, which binding signal is on record?
A: 15600 fluorescence intensity (a.u.)

Q: “GTCATCATTGATTGATATGATTTTGTATGTGTGAGCAATGCGGAGTCACCTAGTGCAG” was tested. Which binding signal did it give?
A: 59400 fluorescence intensity (a.u.)

Q: “AGGGTGATTGACAGGTGGGTCCATCCCCTCACATGCCAGGCGGAGTCACCTAGTGCAG” was tested. Which binding signal did it give?
A: 64800 fluorescence intensity (a.u.)

Q: “ACTTTTCAGTTACATCATCTCTAATTTCAATTGAAATCCACGGAGTCACCTAGTGCAG” was tested. Which binding signal did it give?
A: 7120 fluorescence intensity (a.u.)

Q: “TTGTAATGGTGAAATCATGTTCAGTTTATTGTCGTACAAACGGAGTCACCTAGTGCAG” was tested. Which binding signal did it give?
A: 3710 fluorescence intensity (a.u.)

Q: For “GAATCTTGAAATTGAGCTGATTAATTTTCTTCTTGTTGAGCGGAGTCACCTAGTGCAG”, which binding signal is on record?
A: 11800 fluorescence intensity (a.u.)

Q: With “TAGAATAAATTGATTTAATTAAATGTAACATTAAATATATCGGAGTCACCTAGTGCAG” as the sequence, how does the binding signal read?
A: 10100 fluorescence intensity (a.u.)

Q: With “GGATAGAATTGATTGAGCGAGAGAGAGAATTGAACACAAACGGAGTCACCTAGTGCAG” as the sequence, how does the binding signal read?
A: 21200 fluorescence intensity (a.u.)

Q: How did the binding signal turn out when “CAACGCCTGTAATTGCTCCTCCTGGCATGCAAGCCTTGTCCGGAGTCACCTAGTGCAG” was run?
A: 5050 fluorescence intensity (a.u.)

Q: “TTCTGATTGATGTCAGGAGTGGCGTGCGTACCAGTGCTGTCGGAGTCACCTAGTGCAG” was tested. Which binding signal did it give?
A: 58100 fluorescence intensity (a.u.)

Q: Which binding signal does the source give for “GTTTCAATGATTGGTTGTTCACCCAACCCAAGTACCCAGCCGGAGTCACCTAGTGCAG” here?
A: 57400 fluorescence intensity (a.u.)

Q: For “ATTGATTATGCCATGATTGGATCTTGGCACAGTGCTCTGCCGGAGTCACCTAGTGCAG”, which binding signal is on record?
A: 60300 fluorescence intensity (a.u.)

Q: “TAAATTTTGACTGATAAGTATAAGTATAAGCGAAAAGATTCGGAGTCACCTAGTGCAG” was tested. Which binding signal did it give?
A: 12400 fluorescence intensity (a.u.)

Q: For “TGGCCGGTGATTTACCGTACTAGTGATGTATGCGTGCAAACGGAGTCACCTAGTGCAG”, which binding signal is on record?
A: 3650 fluorescence intensity (a.u.)

Q: How did the binding signal turn out when “GAGCAATTAGGCTTAAAAGATTCGTCTCGCAAATTAGTCGCGGAGTCACCTAGTGCAG” was run?
A: 3540 fluorescence intensity (a.u.)

Q: With “CTCCTTACAAATTTTGAAGATAATTTCGTAACACTTGGGGCGGAGTCACCTAGTGCAG” as the sequence, how does the binding signal read?
A: 7610 fluorescence intensity (a.u.)

Q: How did the binding signal turn out when “CTAAACCGCATAATAATTTACAGAAATGCCCCTCACCTCCCGGAGTCACCTAGTGCAG” was run?
A: 11300 fluorescence intensity (a.u.)

Q: How did the binding signal turn out when “TTTACTAAGCAATCAAGATAACCTGATGTGCCTATCCATCCGGAGTCACCTAGTGCAG” was run?
A: 10200 fluorescence intensity (a.u.)

Q: Which binding signal does the source give for “AGCTTTTCAGACTGAAAATGTAATAGACAACCTTATCAGACGGAGTCACCTAGTGCAG” here?
A: 3810 fluorescence intensity (a.u.)

Q: Which binding signal does the source give for “GAGATAGAGATAATAGAAAGATTAAACAAGATTCGATAGACGGAGTCACCTAGTGCAG” here?
A: 3590 fluorescence intensity (a.u.)

Q: With “TTCATTAATCACAGATTCAATTTGCTCCTATATATAATCCCGGAGTCACCTAGTGCAG” as the sequence, how does the binding signal read?
A: 12700 fluorescence intensity (a.u.)

Q: How did the binding signal turn out when “GGGTGCTGAAATTGATATACGATCAATTGTTGTCGGTGATCGGAGTCACCTAGTGCAG” was run?
A: 14000 fluorescence intensity (a.u.)

Q: How did the binding signal turn out when “ATGATCAATCAGTAGATTATGCCCTGGTTATTCTTTATAACGGAGTCACCTAGTGCAG” was run?
A: 25400 fluorescence intensity (a.u.)

Q: How did the binding signal turn out when “TTATGTAATTATAATTTATTTTATTGTGACTTGATTTATCCGGAGTCACCTAGTGCAG” was run?
A: 34000 fluorescence intensity (a.u.)

Q: “CACTCTTGCATTTCTTTGATTGCAAATTTCCAAGGCAGAACGGAGTCACCTAGTGCAG” was tested. Which binding signal did it give?
A: 5250 fluorescence intensity (a.u.)

Q: “TATTATTTATTTTGTTTGTGATTTGCTTTGTTATTAATAGCGGAGTCACCTAGTGCAG” was tested. Which binding signal did it give?
A: 8380 fluorescence intensity (a.u.)

Q: How did the binding signal turn out when “CTCGTTAGATTTTGATCAATGATTAGTCCAAATTATACATCGGAGTCACCTAGTGCAG” was run?
A: 15200 fluorescence intensity (a.u.)

Q: With “TGGCGGATTGATCTGGAGGTGGGCTTGTTGGGGTTGCTGTCGGAGTCACCTAGTGCAG” as the sequence, how does the binding signal read?
A: 14400 fluorescence intensity (a.u.)

Q: Which binding signal does the source give for “ACTAATTAGACTTAAAAGATTTGTCTCATGATTTACTCCCCGGAGTCACCTAGTGCAG” here?
A: 56300 fluorescence intensity (a.u.)

Q: Which binding signal does the source give for “CCTAATTAGTCCATGATTAGTCATAAGTACTACAATAACCCGGAGTCACCTAGTGCAG” here?
A: 33900 fluorescence intensity (a.u.)

Q: For “TTAGTTTATACTCAATTAATCATTCGCTAATGGCTTACCTCGGAGTCACCTAGTGCAG”, which binding signal is on record?
A: 5920 fluorescence intensity (a.u.)
